Source: PubChem (The Scripps Research Institute Molecular Screening Center)
CHRM1 antagonist – human M1 muscarinic receptor antagonists, primary screen, CHO-K1 cells, Fluo-8 calcium fluorescence, 1536-well; CHO-K1 hM1, ACh EC80 antagonist; 360,000 tested, 1.3% active; inhibition, % at 3 µM;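 active means percent inhibition above its own plate's cutoff, namely the mean of that plate's compound wells plus 3 SD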;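 further: peak over basal fluorescence ratio during 140 s after agonist addition; 0% = ACh EC80 plus DMSO and 100% = DMSO alone without agonist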
Target sequence (P11229 whole entry, looked up): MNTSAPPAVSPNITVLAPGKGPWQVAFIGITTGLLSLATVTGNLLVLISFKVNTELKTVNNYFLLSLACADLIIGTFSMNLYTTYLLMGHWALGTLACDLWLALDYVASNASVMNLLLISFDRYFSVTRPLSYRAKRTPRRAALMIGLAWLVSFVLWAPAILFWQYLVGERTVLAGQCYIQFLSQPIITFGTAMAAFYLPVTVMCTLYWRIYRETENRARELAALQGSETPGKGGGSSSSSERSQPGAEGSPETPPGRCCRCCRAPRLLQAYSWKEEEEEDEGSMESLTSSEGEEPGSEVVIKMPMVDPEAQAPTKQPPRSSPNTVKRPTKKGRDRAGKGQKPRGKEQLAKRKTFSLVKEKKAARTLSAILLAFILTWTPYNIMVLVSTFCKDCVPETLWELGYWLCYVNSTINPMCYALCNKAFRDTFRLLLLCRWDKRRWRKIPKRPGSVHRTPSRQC
M1 ag parental – counter-screen for M1 agonists: effect in parental CHO-K1 cells. 360,000 tested, 0.48% active. Fluo-8 calcium fluorescence; scaled to maximal ATP response, vehicle zero. activation, % at 3 µM. AID 602248, 2012; in the data active means activation above about 15%;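 further: untransfected CHO-K1 host cells lacking M1 receptor as counterscreen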
M1 ag – human M1 muscarinic receptor agonists, primary screen, Fluo-8 calcium fluorescence, CHO-K1 cells, HTS | AID 588814, 2011 | activation, % at 3 µM | 360,000 tested, 0.33% active | CHO-K1 hM1, agonist mode; 0% DMSO, 100% acetylcholine EC100;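 active means activation above the run's mean compound activation plus 3 SD, cut at about 16% in these data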;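 further: peak over basal fluorescence ratio within a 140 s kinetic read after compound addition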
M1 PAM – human M1 muscarinic receptor positive allosteric modulators, primary screen, CHO-K1 cells, Fluo-8 calcium fluorescence, 1536-well; CHO-K1 hM1, ACh EC20; 0% = ACh EC20, 100% = maximal ACh; activation, % at 3 µM; 360,000 tested, 0.088% active; AID 588819, 2011; in the data active means activation above about 19%, passing the limit was not always enough
CHO-K1 Ca antag – counter-screen for M1 antagonists: effect in parental CHO-K1 cells | ATP-induced calcium, Fluo-8 fluorescence | inhibition, % at 3 µM | 360,000 tested, 0.6% active | AID 602250;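 active means inhibition above a per-plate cutoff, the plate's mean sample inhibition plus 3 SD, cut at about 24% in these data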;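 further: 0% = DMSO plus EC80 ATP and 100% = DMSO alone without ATP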
M1 PAM parental – nonselective calcium activators in parental CHO-K1 cells, primary screen, counter-screen for M1 PAM project, cell-based, Fluo-8 calcium fluorescence, full deck, 1536-well. activation, % at 3 µM. 360,000 tested, 0.02% active. ATP EC20; 0% at ATP EC20, 100% at ATP max. AID 602247, 2012;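 active means activation above the run cutoff, the mean activation of all test compounds plus 3 SD, cut at about 40% in these data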;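 further: peak over basal fluorescence ratio in a 140 s read after ATP addition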
Starred values were filed as active, the others as inactive; . = no result given. Shown are actives, neighbours in structure and some others; about 2.3% of the full set was active somewhere.

SMILES	CHRM1 antagonist	M1 ag parental	M1 ag	M1 PAM	CHO-K1 Ca antag	M1 PAM parental
CCCC(=O)N1CCC1(C)C(=O)NS(=O)(=O)c1cccs1 (stereo not drawn)	-21	0	-1	14	-1	1
Cc1ccc(-c2nnn(CC(=O)N(CC(=O)NC3CCCCC3)c3cccc(F)c3)n2)o1	1	20*	8	8	1	3
Cc1ccccc1S(=O)(=O)N(C)C[C@@H]1OCc2cn(nn2)CCCC(=O)N([C@H](C)CO)C[C@H]1C	5	1	-3	-5	-5	15
C=CCN1C(=NC(=O)CCCC(=O)O)SC2CS(=O)(=O)CC21 (stereo not drawn)	14	0	-2	-4	28*	-7
CCOC(=O)[C@]12CCC=C1N(Cc1ccco1)C(=O)[C@H](CC(=O)NCCc1ccccc1OC)C2	.	0	.	.	-9	3
O=C(CNC(=O)c1cccc([N+](=O)[O-])c1)NC1CCCc2ccccc21 (stereo not drawn)	-5	1	-1	0	-9	-1
COc1cc(CC(=O)N(CC(C)C)C2CCS(=O)(=O)C2)cc(OC)c1OC (stereo not drawn)	-4	0	-2	7	-7	14
O=c1[nH]c2c(oc3ccccc32)c(=O)n1Cc1ccccc1	-11	0	1	4	1	0
CN(C)C(=O)c1ccc(Nc2nc(-c3cccs3)nc3ccccc23)cc1	26*	5	-2	-15	18	-2
Cc1cccc(CN(C)C)c1CC(O)(c1ccccc1)c1ccccc1	2	0	-3	-3	-5	-11
Cc1ccc(NC(=O)c2cnccn2)cc1S(=O)(=O)N1CCCCCC1	2	-1	-2	1	0	-9
COc1cc(CN2CCC(Cc3ccccc3)CC2)c([N+](=O)[O-])cc1OC	-17	0	-3	8	-18	15
CC(=O)c1cccc(CN2CCCC(C(=O)c3ccc4c(c3)OCO4)C2)c1 (stereo not drawn)	72*	2	-10	-26	-8	9
COCCCNC(=O)c1ccc2nc([C@@H]3O[C@H](CO)[C@H](O)[C@H](O)[C@H]3O)[nH]c2c1	-2	3	-1	2	9	-1
O=C(NCCCN1CCOCC1)c1ccc2c(c1)N(Cc1cccc(Cl)c1)C(=O)CS2	65*	2	-11	-32	-21	-1
COc1ccc(C2N(c3ccccc3)C(=S)N3CCCN23)cc1 (stereo not drawn)	32	0	-9	-22	-4	19
COc1cc(-c2cc(C(=O)N(C)Cc3ccccc3)c3ccccc3n2)cc(OC)c1OC	22*	5	-5	-11	6	-2
Cc1ccc(/C=N/NC(=O)c2nnn(-c3nonc3N)c2-c2cccs2)cc1	6	33*	69*	13	1	30
Cc1ccc(C)c(C(=O)OCC(=O)Nc2ccc(N3CCOCC3)cc2)c1	-24	1	3	25*	-19	12
CC1Cc2ccccc2N1C(=O)CN1CCCCC1 (stereo not drawn)	-8	4	-8	3	-5	19
CN1CCc2nc3ccc(Cl)cc3c(-c3ccccc3Cl)c2C1	93*	0	-12	-26	11	-6
COc1ccc(S(=O)(=O)c2nnn(-c3cccc(Cl)c3)c2N)cc1	2	2	11	-4	25*	-16
Cc1ccccc1CN1CCN(Cc2cc(=O)c3ccccc3[nH]2)CC1CCO (stereo not drawn)	-8	1	-8	4	-11	1
Cc1csc(NC(=O)CSc2nnc(-c3ccoc3C)o2)n1	-13	0	-1	6	-7	13
S=C1N(c2ccccc2)C(c2ccc(Br)cc2)N2CCCN12 (stereo not drawn)	100*	1	-7	-28	-5	14
SMILES	CHRM1 antagonist	M1 ag parental	M1 ag	M1 PAM	CHO-K1 Ca antag	M1 PAM parental
CN(C)CC(c1ccccc1)c1ccccc1	-15	2	-9	5	-4	18
CCOc1ccc(NC(=O)c2ccc(NC(=O)c3ccccc3Br)cc2)cc1	19	7	-3	-6	30*	-16
OC[C@@H]1CN(Cc2ccc(-c3ccccc3)cc2)C[C@H](n2cnc3c(NCc4ccco4)ncnc32)O1	19	8	6	1	25*	-13
OC(C#CCN1CCOCC1)(c1ccccc1)C1CC1 (stereo not drawn)	-11	1	-3	9	-5	14
CC/C(=N\NC(=O)CSCc1ccc(Cl)cc1)c1ccc2c(c1)OCCO2	10	0	-2	-6	28*	-7
CC(C)C(NC(=S)Nc1ccccc1)C(=O)O (stereo not drawn)	-17	0	-5	8	-9	7
N#Cc1cc(NC(=O)c2ccc(Cl)cc2)ccc1Sc1ccccc1	32*	8	-2	-20	9	9
O=S(=O)(c1ccccc1)N1CC2CC(Br)C(Br)CC21 (stereo not drawn)	-19	0	-5	13	4	6
O=C(c1ccc(OC2CCN(CCc3ccccc3)CC2)cc1)N1CCCCC1CCCO (stereo not drawn)	30*	1	-7	-8	-8	20
Cc1nc2sc(C(c3ccccc3)N3CCN(CCO)CC3)c(O)n2n1 (stereo not drawn)	16	0	-4	-8	31*	-5
Cc1cc(=O)oc2c(CN3CCCC3)c(O)c(Cl)cc12	-6	0	-4	6	-5	1
Cc1cccn2c(=O)c(/C=C(\C#N)C(N)=O)c(N3CCN(Cc4ccc5c(c4)OCO5)CC3)nc12	70*	1	-8	-27	10	-2
CCOC(=O)[C@@H]1[C@H]2COc3ccccc3[C@H]2N2C(=O)N(c3ccc(C(F)(F)F)cc3)C(=O)[C@]12C	34*	5	-2	-20	-5	4
COc1ccccc1NC(=S)N1CCc2cc(OC)c(OC)cc2C1	-1	0	-3	-1	24*	-17
COc1ccc(C(=O)N/C(=C\c2cn(S(=O)(=O)N(C)C)c3ccccc23)C(=O)N2CCCC2)cc1	-3	1	0	4	0	7
CC(C)(CNC(=O)Cc1ccc(NS(=O)(=O)c2cccc(C(F)(F)F)c2)cc1)N1CCOCC1	34*	0	-6	-13	10	-11
